Yeast superoxide = yeast age-related superoxide inhibition as caloric restriction mimetic; S. cerevisiae aged cells, superoxide DHE fluorescence; stronger effect = lower value; superoxide response (% of plate mean), % at 10 µM; 0.18% of 330,000 active; AID 2690;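 active = superoxide response under a set limit, about three screen SD below normal, cut at about 65% in these data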;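 also: yeast aged for seven days with compound at 30 °C before DHE staining; 100% = average MFI of all compound-treated wells on the plate with controls excluded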
Rce1 inh = inhibitors of yeast Ras-converting enzyme | yeast membranes, quenched prenylated peptide cleavage fluorescence | calls only | 0.27% of 290,000 active;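 active = fall in fluorescence gain of 50% or more versus controls, with final raw signal at or below 3038400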;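 also: plate controls were neutral control wells for no effect and wells lacking membranes for full effect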
Target sequence (Q03530 whole entry, looked up): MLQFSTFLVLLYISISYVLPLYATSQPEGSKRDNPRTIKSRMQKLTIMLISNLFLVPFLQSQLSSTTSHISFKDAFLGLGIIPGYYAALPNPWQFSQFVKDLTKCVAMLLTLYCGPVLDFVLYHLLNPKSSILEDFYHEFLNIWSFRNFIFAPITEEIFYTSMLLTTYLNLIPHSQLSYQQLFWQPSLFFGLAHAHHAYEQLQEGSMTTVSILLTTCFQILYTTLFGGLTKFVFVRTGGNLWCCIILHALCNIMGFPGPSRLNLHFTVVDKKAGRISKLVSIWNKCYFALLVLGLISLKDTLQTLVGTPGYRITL
PERK inhibitor = human PERK inhibition, primary cell-based screen. Q9NZJ5. CHO PERK-DD fusion, SEAP luminescence translation reporter. inhibition, % at 5.6 µM. 0.17% of 220,000 active;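 active = inhibition above the mean inhibition of all tested compounds plus 3 SD, set separately per screening campaign, cut at about 2.9% in these data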;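 also: PERK kinase domain activated by AP20187 dimerizer at 100 nM; 0% = DMSO with dimerizer and 100% = rapamycin at 8.4 µM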
NALP1 yeast inh = NALP1 inhibition; inhibition, % at 10 µM; 0.61% of 280,000 active; AID 2071; S. cerevisiae NALP1/ASC/caspase-1 growth, X-gal OD620, 72 h; in the data active = inhibition mostly above about 24%, no sharp cut-off; inactive = mostly below about 32%
NALP3 yeast inh = inhibitors of NALP3 inflammasome in yeast; Yeast reconstituted NLRP3/ASC/caspase-1, beta-gal luminescence, 24 h; inhibition, % at 10 µM; 0.39% of 330,000 active; AID 2825;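 active = inhibition of 50% or more; inactive = inhibition below 50%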;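 also: plate controls were induced DMSO wells for no effect and uninduced yeast grown without galactose for full effect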
V-ATPase pHluor = regulators of yeast V-ATPase proton transport; response, % at 10 µM; S. cerevisiae, pHLuorin cytosolic pH fluorescence; 0.37% of 350,000 active; in the data active = response mostly above about 7.3%, no sharp cut-off; inactive = mostly below about 5.4%; also: actives read high
An asterisk follows results filed as active. An excerpt weighted towards active compounds, which were near 1.6% of everything screened.

For Cc1n[nH]c(=O)nc1NCCN(C)C the results were Yeast superoxide 100, Rce1 inh inactive, PERK inhibitor 3.5*, NALP1 yeast inh 10, NALP3 yeast inh -7 and V-ATPase pHluor 0.
Screening Nc1c2c(nc3ccc(Br)cc13)N(c1ccccc1)CC2 returned Yeast superoxide 93, PERK inhibitor -1, NALP1 yeast inh 3, NALP3 yeast inh 4 and V-ATPase pHluor -2.
Cc1cc(OCC(=O)Nc2c(C(C)C)cccc2C(C)C)no1 was read as V-ATPase pHluor -1.
For COc1cccc(N2CC(O)=C(c3nc4ccccc4c(=O)[nH]3)C2=N)c1 the results were Yeast superoxide 100, Rce1 inh inactive, PERK inhibitor -2, NALP1 yeast inh -6, NALP3 yeast inh -26 and V-ATPase pHluor 1.
Screening CCN(CC)S(=O)(=O)c1cccc(NC(=O)Nc2cccc(C(F)(F)F)c2)c1 returned Yeast superoxide 108, Rce1 inh inactive, PERK inhibitor -2, NALP1 yeast inh 37*, NALP3 yeast inh -14 and V-ATPase pHluor -2.
For Nc1ccc2c(c1)C/C(=C/c1ccco1)C2=O the results were Yeast superoxide 109, Rce1 inh inactive, PERK inhibitor 1, NALP1 yeast inh 49*, NALP3 yeast inh 22 and V-ATPase pHluor 0.
Screening Cc1ccc(-c2ccc(/C=N/n3cnnc3)o2)cc1 returned Yeast superoxide 108, Rce1 inh inactive, PERK inhibitor -1, NALP1 yeast inh 39*, NALP3 yeast inh 15 and V-ATPase pHluor -1.
`O=C(Nc1ccc(C2=NCCN2)cc1)c1ccc(C(=O)Nc2ccc(C3=NCCN3)cc2)c([N+](=O)[O-])c1` gave Yeast superoxide 102, Rce1 inh inactive, PERK inhibitor 2, NALP1 yeast inh 35* and NALP3 yeast inh 19.
Screening CCOC(=O)c1c(C)n(-c2ccccc2)c2ccc(OCCN(C)C)cc12 returned Yeast superoxide 86, Rce1 inh inactive, NALP1 yeast inh 44*, NALP3 yeast inh 12 and V-ATPase pHluor 8.
Screening COc1cccc(NC(=O)N(C)C[C@@H]2OCc3cn(nn3)CCCC(=O)N([C@H](C)CO)C[C@H]2C)c1 returned V-ATPase pHluor 0.
Screening CCc1ccc(NC(=O)c2ccccc2NC(=O)C2CCCO2)cc1 (stereo unspecified) returned Yeast superoxide 113, Rce1 inh inactive, PERK inhibitor -1, NALP1 yeast inh 43*, NALP3 yeast inh -13 and V-ATPase pHluor -4.
Screening CCOC(=O)C1CCCN(C(=O)c2c(-c3ccccc3Cl)noc2C)C1 (stereo unspecified) returned Yeast superoxide 115, Rce1 inh inactive, PERK inhibitor -1, NALP1 yeast inh 5, NALP3 yeast inh -7 and V-ATPase pHluor 2.
Screening COCCCN(Cc1ccco1)C(=O)Cn1ncc2c(=O)oc3ccc(C)cc3c21 returned Yeast superoxide 95, Rce1 inh inactive, PERK inhibitor 0, NALP3 yeast inh 3 and V-ATPase pHluor 11.
Screening CCc1ccc2nc(N(CCN(C)C)C(=O)/C=C/c3cccs3)sc2c1 returned Yeast superoxide 106, Rce1 inh inactive, NALP1 yeast inh 27, NALP3 yeast inh 25 and V-ATPase pHluor 1.
Screening O=C(CN1CCN(c2ccc(Cl)cc2)CC1)Nc1cccc(F)c1 returned Yeast superoxide 110, Rce1 inh inactive, PERK inhibitor -2, NALP1 yeast inh -22, NALP3 yeast inh 17 and V-ATPase pHluor 0.
`Cc1oc(-c2ccccc2F)nc1CS(=O)(=O)CC(=O)NCCN1CCCC1` gave Yeast superoxide 106, Rce1 inh inactive, NALP1 yeast inh 29*, NALP3 yeast inh 3 and V-ATPase pHluor 0.
For COC(=O)c1c(C)[nH]c(C(C)=O)c1C the results were Yeast superoxide 90, Rce1 inh inactive, PERK inhibitor 3.0*, NALP1 yeast inh -2, NALP3 yeast inh 25 and V-ATPase pHluor -3.
`Cc1cc(C)cc(N2CC(O)=C(c3nc4ccccc4c(=O)[nH]3)C2=N)c1` gave Yeast superoxide 106, Rce1 inh active, PERK inhibitor 2, NALP1 yeast inh -2, NALP3 yeast inh 7 and V-ATPase pHluor 1.
Screening Cc1ccc(S(=O)(=O)N(C)c2ccc(C(=O)O)cc2)cc1 returned Yeast superoxide 104, Rce1 inh inactive, PERK inhibitor 0, NALP1 yeast inh 18, NALP3 yeast inh 3 and V-ATPase pHluor -1.
Cc1ccc(NC(=O)N2CCc3ccccc3C2)cc1 was read as Yeast superoxide 97, Rce1 inh inactive, PERK inhibitor -1, NALP1 yeast inh 65, NALP3 yeast inh 26 and V-ATPase pHluor 1.
`CCN(CC)C(=O)C1=C(C)N(CCC2=CCCCC2)C(=O)C(CC(=O)NC2CCCC2)C1` (stereo unspecified) gave V-ATPase pHluor 0.
For Cc1ccccc1OC(C)C(=O)N1CCC(Cc2ccccc2)CC1 (stereo unspecified) the results were Yeast superoxide 96, Rce1 inh active, NALP1 yeast inh 4, NALP3 yeast inh 2 and V-ATPase pHluor 1.
